Growth data for 7 compounds are collected here from PubChem BioAssay (NCI).

Common to all, as to experiment: NCI-60 one-dose screen, 48 h (100 = growth as untreated, 0 = no growth, -100 = all killed)
Common to all, as to settings: 10 µM unless noted

Assay [1] concerns NCI-H23 lung.
The test system of assay [2] is NCI-H226 lung.
In assay [3] the test system is NCI-H322M lung.
The test system of assay [4] is HOP-62 NSCLC.
Assay [5] concerns NCI-H460 lung.
The test system of assay [6] is HOP-92 NSCLC.
Assay [7] deals with NCI-H522 lung.
The subject of assay [8] is A549/ATCC NSCLC.
The test system of assay [9] is 786-0 renal.
In assay [10] the test system is COLO 205 colon.
Assay [11] relates to DU-145 prostate.
The test system of assay [12] is K-562 leukemia.
For assay [13], the system named is MALME-3M melanoma.
In assay [14] the test system is RXF 393 renal.
Assay [15] relates to SF-268 CNS.
Assay [16] has as its system SF-295 CNS.
The subject of assay [17] is SF-539 CNS.
Assay [18] deals with UACC-257 melanoma.
Assay [19] has as its system M14 melanoma.
The test system of assay [20] is MDA-MB-231 breast.

The structures appear in SMILES notation. About 83,000 compounds went through this panel and 20% of them were active in at least one assay; those are over-represented in the sample as a whole.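 Results are percent growth after 48 hours of single-concentration exposure. 100 means growth as in untreated cells, lower positive values show inhibition; negative values down to -100 show cell death.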 Unmarked numbers belong to inactive results. Activity calls are given as the source filed them. How the source made its calls: active means growth percent below 10; inactive means the rest.

Take `COc1ccccc1C(OC(C)=O)OC(C)=O`: the growth in [1] is 98.7%; in assay [2] it was 94%; in [3], 97.5%; in assay [4], 104%; in assay [5] it was 107%; in assay [6], 115%. The growth is 78% in assay [7]; 79.5% in assay [8]; 97.7% in assay [9]; 110% in [10]; 109% in assay [11]; 95.6% in assay [12]. Further, the growth in assay [13] was 108%; in assay [14], 111%; in assay [15], 98.8%; in assay [16], 96.6%; in assay [17] it was 101%; in assay [18], 87.5%. Moreover, in [19], the growth is 98.3%.

Take `COc1cc2ncnc(Oc3ccc(NC(=O)Nc4ccc(CN5CCOCC5)c(C(F)(F)F)c4)c4ccccc34)c2cc1OC`: the growth in assay [1] was 16.8%; in assay [2], 1.53% (active); in assay [3] it was 19.3%; in assay [4] it was 66.8%; in [5] it was 25.4%; in assay [6], -2.3% (active). The growth was 19.8% in assay [7]; 23.1% in [8]; 37.1% in assay [9]; 13.4% in assay [10]; 32.6% in assay [11]; -11.1% (active) in assay [13]. For the same compound, the growth in assay [20] was 51.2%; in assay [14] it was 20.8%; in assay [15], 23.3%; in assay [16] it was 40.6%; in assay [17], 55.4%; in [18], 21.1%. Besides, in [19], the growth is 20.4%.

Take `O=c1c(-c2ccc3c(c2)OCO3)coc2c(CO)c(O)ccc12`: the growth was 56.8% in assay [1]; -35.6% (active) in [2]; 16.6% in assay [3]; -54.1% (active) in assay [4]; 9.52% (active) in [5]; -21.6% (active) in [6]. Further, the growth in [7] is 36.7%; in [8], 49.2%; in assay [9] it was 23.6%; in [10] it was 113%; in assay [11], -20.8% (active); in [13], -45.1% (active). The growth in [20] was -33.6% (active); in [14], -84% (active); in assay [15] it was -43.3% (active); in [16] it was 3.29% (active); in [17] it was -9.82% (active); in [18] it was 9.01% (active). Further, the growth in assay [19] is 45%.

Take `O=C(Nc1ccc(F)cc1)Nc1ccc(Br)c(C(F)(F)F)c1`: the growth is -7.43% (active) in [1]; -6.87% (active) in assay [2]; 22% in assay [3]; 23.2% in [4]; 4.62% (active) in assay [5]; -13.3% (active) in assay [6]. The growth in assay [7] was -16.9% (active); in [8], 10.2%; in assay [9], 13.6%; in assay [10] it was -27.3% (active); in assay [11], 22.3%; in assay [13] it was -6.11% (active). Further, the growth in assay [20] is 7.99% (active); in assay [14], 26.8%; in assay [15], 22%; in assay [16], 3% (active); in assay [17], 19.9%; in [18], 1.49% (active). Besides, the growth in assay [19] was 15.3%.

For the compound `CCCCNC(=O)Oc1ccc(/C(=C(/CC)Cc2ccccc2)c2ccc(OCCCN(C)C)cc2)cc1`, the growth in assay [1] is 91.7%; in assay [2] it was 92.9%; in assay [3] it was 83.1%; in assay [4], 96.1%; in assay [5], 63.7%; in assay [6], 43.8%. The growth in [7] is 88.1%; in assay [8] it was 69.5%; in assay [9], 71.2%; in assay [10], 20.5%; in assay [11], 89.2%; in [13], 93.4%. Besides, the growth is 78.9% in [20]; 70.7% in assay [14]; 77.8% in assay [15]; 94.9% in assay [16]; 88.5% in assay [17]; 104% in [18]. In addition, in [19], the growth was 81.8%.

In the case of `OCc1cnccc1NC12CC3CC(CC(C3)C1)C2`, the growth in [1] is 102%; in [2], 95.4%; in assay [3], 103%; in assay [4], 101%; in assay [5], 100%; in assay [6] it was 86.2%. In addition, the growth was 86.1% in assay [7]; 96% in [8]; 101% in assay [9]; 91.1% in [10]; 104% in assay [11]; 99.4% in assay [13]. For the same compound, the growth in [20] was 97.6%; in assay [14], 99.9%; in [15], 98.3%; in assay [16], 102%; in assay [17], 108%; in assay [18], 90%. Also, the growth in assay [19] is 100%.

For `COc1cc2ncnc(Oc3ccc(NC(=O)Nc4ccc(C5(C#N)CCCC5)cc4)c4ccccc34)c2cc1OC`, the growth is 47.6% in [1]; 80.3% in assay [2]; 66.7% in assay [3]; 41.5% in [4]; 19.3% in assay [5]; -39.8% (active) in [6]. Besides, the growth in [7] was 37.8%; in [8] it was 25.6%; in assay [9] it was -40.7% (active); in assay [10], 82.5%; in assay [11], 57.7%; in assay [13], 31.3%. The growth was 43.6% in assay [20]; 14.9% in assay [14]; 27% in assay [15]; 13.7% in assay [16]; 64.7% in assay [17]; 94.8% in assay [18]. Besides, in assay [19], the growth was 47.3%.
